Screen size: about 310,000 compounds; about 18,000 (5.8%) were called active. A call without a number means that no potency is given here. Another 22% or so got no clear call; they are omitted. The sample holds actives, similar compounds and a random draw of the others, so the mix is not that of the screen. Unmarked numbers belong to inactive results. Calls come from the whole dose curve; as a rule, active = well fitted inhibition curve with a large enough effect; inconclusive = small, poorly fitted or top-dose-only effect, or another doubt; inactive = no such curve, though single readings can be large or run the other way.
Assay: Primary qHTS for delayed death inhibitors of the malarial parasite plastid, 48 hour incubation
Conditions: P. falciparum luciferase growth in erythrocytes; series mostly up to 28.7 µM
Outline: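 Read-out is firefly luciferase luminescence from an integrated reporter in P. falciparum, so falling signal marks reduced parasite growth. Infected erythrocytes were at 2% hematocrit and 0.1% parasitemia (final) in Albumax-supplemented RPMI 1640.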
Potency is the fitted concentration of half-maximal effect.

| Compound | Potency | activity change, negative = inhibition |
| --- | --- | --- |
| Cc1cccc(NC(=O)CSc2nnc(-c3ccco3)o2)c1 | inactive | – |
| COc1ccc2c(C(=O)c3ccc(C)cc3)n(CCC(N)=O)[n+]([O-])c2c1 | inactive | – |
| Cc1ccc(C(=O)COC(=O)CCN2C(=O)C3C4CCC(C4)C3C2=O)cc1C (configuration not stated) | inactive | – |
| CNCC[C@H](Oc1ccc(C(F)(F)F)cc1)c1ccccc1 | 10.4 µM (active) | – |
| Oc1cccc(/C=N/Nc2ccc(Cl)nn2)c1O | 0.415 µM (active) | – |
| CCN(CC)C(=O)N(CC)Cc1ccccc1 | inactive | – |
| Cc1ccc(-c2nc(CS(=O)(=O)CC(=O)NCc3ccc4c(c3)OCO4)c(C)o2)cc1 | inactive | – |
| CCOc1ccc2nc(N(CCCN(C)C)C(=O)c3ccc(C(=O)c4ccccc4)cc3)sc2c1 | 10.4 µM (active) | – |
| Cc1ccccc1NC(=O)Cn1cc(C(=O)C2CC2)c2ccccc21 | inactive | – |
| COc1ccccc1CNS(=O)(=O)c1ccc2c(c1)NC(=O)CS2 | inactive | – |
| CCn1nc(C)c(NC(=O)/C=C/c2ccc(OC)c(COc3ccc(Br)cc3)c2)c1C | 8.28 µM (active) | – |
| COc1cccc(CNS(=O)(=O)c2ccc3c(c2)N(C(C)=O)CCS3)c1 | inactive | – |
| CCN(CC)CCN(C(=O)c1ccc(S(=O)(=O)N2CCOCC2)cc1)c1nc2cc3c(cc2s1)OCCO3 | inactive | – |
| CC1CCN(C(=O)Cn2nnnc2CN2CCOCC2)CC1 | inactive | – |
| CCOc1ccc(OCC)c(NC(=O)CCS(=O)(=O)c2ccc(C)cc2)c1 | inactive | – |
| C[C@H](NC(=O)[C@@H]1Cc2ccccc2CN1C(=O)OC(C)(C)C)C(=O)NC1CCCC1 | inactive | – |
| COc1cc(OC)cc(C(=O)NCCSCc2ccc(Cl)cc2)c1 | inactive | – |
| Cc1ccnc(NS(=O)(=O)c2ccc(NC(=O)c3oc4ccc(F)cc4c3C)cc2)n1 | inactive | – |
| COc1ccc([C@H]2CC(=O)C=C(c3ccc(C)cc3)C2)cc1 | inactive | – |
| CCCc1cc(=O)[nH]c2nnc(SCC(=O)Nc3nnc(SCC)s3)n12 | inactive | – |
| O=C(c1cccnc1)N1CCN(S(=O)(=O)c2cccs2)CC1 | inactive | – |
| Cc1cccc(C)c1NC(=O)CNC(=O)c1ccc2c(c1)OCCO2 | inactive | – |
| N#CC1(NC(=O)COC(=O)CSc2ccc(F)cc2)CCCCC1 | inactive | – |
| COc1cc(OC)nc(N/N=C(\c2ccccc2)c2ccncc2)n1 | 14.7 µM (active) | – |
| COc1ccc(CNC(=O)c2ccc(Br)s2)cc1OC | inactive | – |
| O=C(/C=C/c1ccc(Cl)c([N+](=O)[O-])c1)c1cccnc1 | inactive | – |

| Compound | Potency | activity change, negative = inhibition |
| --- | --- | --- |
| CCN(CC(=O)Nc1ccccc1C(F)(F)F)C(=O)CSCc1c(C)noc1C | inactive | – |
| Brc1ccccc1CN1CCC(Cc2ccccc2)CC1 | inactive | – |
| COc1ccccc1CNC(=O)COC(=O)CNS(=O)(=O)c1ccc(NC(C)=O)cc1 | inactive | – |
| Cc1ccc(S(=O)(=O)N(Cc2cc3ccccc3[nH]c2=O)CC2CCCO2)cc1 (configuration not stated) | inactive | – |
| Cc1c(C)c(C)c(S(=O)(=O)N2CCC3(CC2)OCCO3)c(C)c1C | inactive | – |
| O=C1CCCC2=C1C(c1cccs1)CC(=O)N2c1ccc(F)cc1 (configuration not stated) | inactive | – |
| COc1ccc(Cc2nnc(NC(=O)c3ccc(OC)cc3OC)s2)cc1 | 1.65 µM (active) | – |
| COc1ccc(N2CCN(S(=O)(=O)c3cc(Br)cnc3N)CC2)cc1 | inactive | – |
| O=C(NCc1ccccn1)Nc1ccc(F)cc1 | inactive | – |
| Cc1ccc(CNC(=O)CCS(=O)(=O)c2ccc3c(c2)CC(C)N3C(=O)C2CC2)o1 (configuration not stated) | 10.4 µM (active) | – |
| COc1cccc(CN(C)CC2CCCN(CCc3ccc(Cl)cc3)C2)c1OC (configuration not stated) | 5.86 µM (active) | – |
| O=C(N/N=C/c1cccnc1)c1ccc(NC(=O)c2ccc(F)cc2)cc1 | inactive | – |
| COc1ccc(-c2nc(SCC(=O)N3CCCC3)n[nH]2)cc1 | inactive | – |
| COc1ccc(C(C)=O)cc1COc1ccc(Cl)c(C)c1 | inactive | – |
| CC(C)=CCCC1(C)C=Cc2c(ccc3c2[nH]c2cc(O)c(C)cc23)O1 (configuration not stated) | 9.28 µM (active) | – |
| CCOc1ccc2[nH]c(=O)c(CN(Cc3nnnn3CCc3ccccc3)CC3CCCO3)cc2c1 (configuration not stated) | 13.1 µM (active) | – |
| CCOC(=O)c1nnn(-c2nonc2-n2cccc2)c1CN1CCOCC1 | 7.38 µM (active) | – |
| O=C(O)c1ccc(NC(=O)c2ccc(COc3ccc(Cl)cc3)o2)cc1 | inactive | – |
| N=c1oc2ccccc2cc1C(=O)N/N=C/c1ccccc1 | inactive | – |
| Cc1cc(NC(=O)c2cc(-c3cccs3)on2)nn1Cc1ccc(Cl)cc1 | 10.4 µM (active) | – |
| CCOC(=O)c1nnn(-c2nonc2OC)c1-c1ccccc1 | inactive | – |
| Cc1sc2ncnc(N3CCC(C(=O)Nc4nc5ccc(Cl)cc5s4)CC3)c2c1C | inactive | – |
| COCCN(C(=O)CC1CCCCC1)c1c(N)n(CC(C)C)c(=O)[nH]c1=O | inactive | – |
| CCCn1cc(S(=O)(=O)c2ccc(C)cc2)c(=O)c2cc(OCC)ccc21 | inactive | – |
| COc1cc2cc(C(=O)N/N=C/c3cccc(OC)c3OC)[nH]c2cc1OC | inactive | – |
| CCOC(=O)c1nnn(-c2nonc2-n2cccc2)c1CN1CCC(C(=O)OCC)CC1 | 0.185 µM (active) | – |

| Compound | Potency | activity change, negative = inhibition |
| --- | --- | --- |
| COc1ccc(S(=O)(=O)NNC(=O)Nc2ccc(C)cc2)c(OC)c1 | inactive | – |
| N#Cc1ccc(Cn2cc(C(=O)c3ccco3)c3ccccc32)cc1 | inactive | – |
| Cc1cccc(N=C2SC(C)CN2C(=O)CN2C(=O)NC3(CCCC3)C2=O)c1 (configuration not stated) | inactive | – |
| COc1ccc(CCNCC(O)Cn2ccc3ccccc32)cc1OC (configuration not stated) | 10.4 µM (active) | – |
| CCOC(=O)C1=C(N)N(c2ccc(C)cc2)C2=C(C(=O)CCC2)C1c1cccs1 (configuration not stated) | 9.28 µM (active) | – |
| CC(C(=O)N1CCN(c2ccccc2F)CC1)c1ccc([N+](=O)[O-])cc1 (configuration not stated) | inactive | – |
| c1ccc2cc(CCCc3cc4ccccc4cn3)ncc2c1 | inactive | – |
| Cc1ccc2nc3n(c(=O)c2c1)CCC3 | inactive | – |
| O=C(Nc1cc(-c2nc3ncccc3o2)ccc1Cl)c1ccco1 | inactive | – |
| O=C(/C=C/c1cccc([N+](=O)[O-])c1)N1CCN(Cc2ccccc2)CC1 | inactive | – |
| C[C@H](C(=O)CC(=O)OC(C)(C)C)[C@H](O)c1ccc(C(F)(F)F)cc1 | inactive | – |
| Cc1ccc(/C=N/NC(=O)CNC(=O)COc2ccccc2)o1 | inactive | – |
| COc1cccc(/C=N/Nc2ccc(Cl)nn2)c1 | inactive | – |
| COc1ccc2[nH]c(=O)c(CN(CC3CCCO3)C(=O)Nc3ccccc3)cc2c1 (configuration not stated) | inactive | – |
| O=C(O)CSc1c2c(nc3cc(C(=O)Nc4cccc(C(F)(F)F)c4)ccc13)CCCC2 | inactive | – |
| COc1cc(S(=O)(=O)N2CCN=C2c2ccccc2)ccc1Cl | inactive | – |
| C=CCN1C(=NC(=O)COc2ccccc2)SC2CS(=O)(=O)CC21 (configuration not stated) | inactive | – |
| CC(=O)N(C)c1ccc(NC(=O)Nc2cccc3ccccc23)cc1 | inactive | – |
| COC(=O)c1ccc(OCC(O)CN(CCO)CC(O)Cn2ccc3ccccc32)cc1 (configuration not stated) | inactive | – |
| CC(=O)c1ccc(NC(=O)c2cc(-c3cccs3)on2)cc1 | inactive | – |
| Cn1cccc1C(=O)N1CCc2ccccc2C1 | inactive | – |
| COc1ccc2cc(C3=CC(=O)C[C@H](c4ccc5c(c4)OCO5)C3)ccc2c1 | inactive | – |
| CN(C)CCCO/N=C(\c1ccccc1)c1ccncc1 | inactive | – |
| COc1cccc(NC(=O)N2C3CCCC2CC(NC(C)=O)C3)c1 (configuration not stated) | inactive | – |
| CCC(c1nnnn1Cc1ccccc1)N(Cc1cc2cc(OC)ccc2[nH]c1=O)CC1CCCO1 (configuration not stated) | 5.86 µM (active) | – |
| COc1cccc(OCc2nnc3n2N=C(c2ccccc2)C(CC(=O)O)S3)c1 (configuration not stated) | inactive | – |

| Compound | Potency | activity change, negative = inhibition |
| --- | --- | --- |
| Cc1ccnc(N2CCCC(C(=O)Nc3cc(F)ccc3C)C2)n1 (configuration not stated) | inactive | – |
| COc1cccc(CNS(=O)(=O)c2ccc3c(c2)CC(C)N3C(=O)C2CCC2)c1 (configuration not stated) | inactive | – |
| CCCC(=O)N1CCN(c2nnc(-c3ccc(C)cc3)c3ccccc23)CC1 | 4.15 µM (active) | – |
| CC(=O)Oc1cccc(N2C(=O)C3CC=C(Cl)CC3C2=O)c1 (configuration not stated) | 11.7 µM (active) | – |
| O=C(Nc1ccncc1)Nc1ccc(F)cc1 | 6.57 µM (active) | – |
| Cc1ccc(S(=O)(=O)N2CCN=C2SCc2c(F)cccc2Cl)cc1 | inactive | – |
| COc1cc(OC)nc(NC(=O)CCl)n1 | inactive | – |
| CCOC(=O)c1cc2c(=O)n3ccccc3nc2n(CC(C)C)c1=NC(=O)c1c(-c2c(F)cccc2Cl)noc1C | 2.33 µM (active) | – |
| Cc1sc(NC(=O)c2ccc3ncsc3c2)c(C(N)=O)c1C | inactive | – |
| COc1ccc(C(=O)N2CCCCC2C(=O)Nc2ccc(-n3nc(C)cc3C)cc2)o1 (configuration not stated) | inactive | – |
| COc1ccc(NC(=O)c2cc([N+](=O)[O-])ccc2NC(=O)CNC2CCCCC2C)c(OC)c1 (configuration not stated) | 6.57 µM (active) | – |
| C=CCn1c(SCC(=O)NCC2CCCO2)nc2sc(C)c(C)c2c1=O (configuration not stated) | inactive | – |
| COc1ccccc1CN(C)C(=O)C1(c2ccc(Cl)cc2)CC1 | inactive | – |
| CCC(c1nnnn1Cc1ccco1)N(CCc1ccccc1)Cc1cc2cccc(C)c2[nH]c1=O (configuration not stated) | 11.7 µM (active) | – |
| CC(C)Oc1ccc(Oc2ccc(C(F)(F)F)cn2)cc1 | inactive | – |
| COc1ccccc1N1CC(C(=O)NCCN2C(=O)S/C(=C\c3cccnc3)C2=O)CC1=O (configuration not stated) | inactive | – |
| O=C(C1CCC1)N1CCN(c2ccccc2)CC1 | inactive | – |
| CCOc1ccc2[nH]c(=O)c(CN(CCCO)C(C)=O)cc2c1 | inactive | – |
| Cc1c(NC(=O)Nc2cccc([N+](=O)[O-])c2)c(=O)n(-c2ccccc2)n1C | inactive | – |
| COc1cccc(CNc2ncc(-c3ccccc3)n2C)c1 | inactive | – |
| O=C(O)c1c(NC(=O)N2CCCC2)sc2c1CCCC2 | – | 0.211% [at 0.00184 µM] |
| Cc1cc(C(=O)COc2ccccc2Cl)c(C)n1C1CC1 | inactive | – |
| CC1CCN(C(=O)/C(=C\c2ccccc2F)NC(=O)c2ccccc2)CC1 | inactive | – |
| OCCN1CCN(c2nnc(-c3ccccc3)c3ccccc23)CC1 | inactive | – |
